Values without a mark were called inactive. Inconclusive results are not listed. Active and inactive are the calls of the source. The call rests on the fitted dose curve; in most records, active means well fitted curve in the direction sought with a large enough effect; inconclusive means small, poorly fitted or top-dose-only effect, or another doubt; inactive means no such curve, though single readings can be large; an effect the other way counts as inactive or inconclusive.

Assay [1] has as its target Phospholipid hydroperoxide glutathione peroxidase GPX4 (Homo sapiens) (UniProt P36969). The assay can be described thus: Primary qHTS Assay for Inhibitors of Recombinant Selenoprotein Glutathione Peroxidase 4 (GPX4) (AID 1845192). Further: on the % scale 0 is the no-effect control and ±100 the full control effect; nearly all actives have a fitted effect of over 65% in size. In outline:
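NADPH consumption followed by fluorescence at 340/450 nm, t=0 and after 15 min at room temperature. Reaction started with cumene hydroperoxide (0.5 mM final) after 30 min compound–GPX4 preincubation; final 200 nM GPX4, 100 nM GR, 1 mM GSH, 0.5 mM NADPH.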

Assay [2] in a line: qHTS profiling for inhibitors of Plasmodium falciparum proliferation (AID 504749).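 Further: 0% = DMSO vehicle and full inhibition = artemisinin control; nearly all actives have a fitted effect of over 60% in size.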 The settings on record: P. falciparum in erythrocytes, SYBR Green DNA, 72 h, at 28.7 µM (top of the series). In outline: (§1)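 In a 72 h erythrocytic culture (37 C, humidified, 5% CO2) at 2.5% hematocrit and 0.3% starting parasitemia, compounds were tested; SYBR Green I in detergent lysis buffer stained parasite DNA overnight.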

The test system of the next assay is 3D7. The description is as above. To be noted: P. falciparum in erythrocytes, SYBR Green DNA, 72 h; series mostly up to 28.7 µM. In outline:
as §1

A further assay deals with AA1029. The assay is described as above. The settings on record: P. falciparum in erythrocytes, SYBR Green DNA, 72 h; series mostly up to 28.7 µM. In outline: as §1
The test system of a further assay is AS120. Described as above. To be noted: P. falciparum in erythrocytes, SYBR Green DNA, 72 h; series mostly up to 28.7 µM. In outline: as §1
The subject of another assay is ATS189. The description is as above. To be noted: P. falciparum in erythrocytes, SYBR Green DNA, 72 h; series mostly up to 28.7 µM. In outline:
as §1

For assay [3], the target named is Cytochrome P450 2D6 (Homo sapiens) (UniProt P10635). The assay can be described thus: qHTS for inhibitors of CYP2D6 against the NCATS DSHEA and TCM libraries (AID 1919972). Further: on the % scale 0 is the no-effect control and ±100 the full control effect. A digest of the protocol:
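qHTS, concentration–response format with most substances from 19.5 nM. CYP2D6 + pro-luciferin substrate, 15 min with compound, then 1x NADPH regen, 30–45 min RT dark. Glo detection 30 min, luminescence. Quinidine control.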

Assay [4] deals with Cytochrome P450 2C19 (Homo sapiens) (UniProt P33261). The assay can be described thus: qHTS for inhibitors of CYP2C19 against the NCATS DSHEA and TCM libraries (AID 1919974).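 Further: luminescence from luciferin released by CYP2C19 oxidation of a pro-luciferin substrate.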 Further: potency means the concentration at half of the fitted maximal effect. In outline: (§2)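 Isoform-specific enzyme and substrate levels; enzyme-free wells as background. Reaction: 1x NADPH regenerating system, 30-45 min, room temperature, shielded from light; luminescent detection reagent added, 30 min.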

A short description of assay [5]: KB-3-1 P-gp reporter qHTS against the NCATS DSHEA and TCM libraries (AID 1919975). Further: 0% is about no effect. In outline: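 CellTiter-Glo luminescence viability readout; KB-3-1 parental cells, 500/well, attached ~4 h, then compound for ~72 h, 37C, 5% CO2. Bortezomib intraplate control.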
Assay [6] addresses Cytochrome P450 1A2 (Homo sapiens) (UniProt P05177). The assay can be described thus: qHTS for inhibitors of CYPIA2 against the NCATS DSHEA and TCM libraries (AID 1919976).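 Further: light from luciferin formed by CYP1A2 from a pro-luciferin substrate; on the % scale 0 is the no-effect control and ±100 the full control effect.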 A digest of the protocol:
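Furafylline served as the plate control. Compounds met CYP1A2 and pro-luciferin substrate 15 min before NADPH regeneration solution (1x) was added; after 30-45 min at RT, P450-Glo reagent was added for 30 min and luminescence was measured.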

Assay [7] is described as follows: qHTS Counterscreen for compound interference against the NCATS DSHEA and TCM libraries (AID 1919978).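 Further: compounds preincubated with 1 µM D-luciferin or buffer before detection reagent; % of control where 0% means no effect.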 The settings on record: firefly luciferase detection reagent interference, luminescence. A digest of the protocol: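 Luminescence counterscreen for detection-kit interference: compounds at 19.5 nM–39.8 uM final, 15 min RT with 1 uM D-luciferin or buffer only; detection reagent added, 30 min RT, then read.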

A short description of assay [8]: Dual reporter qHTS for agonist of Pregnane X Receptor (hPXR) against the NCATS DSHEA and TCM libraries: Fluorescence readout (AID 1920058). Further: 0% is about no effect. In outline:
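In this qHTS counter-read, reporter-bearing HepG2 cells in charcoal-stripped serum received substances for approximately 24 h before viability was assessed fluorometrically with CellTiter-Fluor.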

For assay [9], the target named is Nuclear receptor subfamily 1 group I member 2 (Homo sapiens) (UniProt O75469). The assay can be described thus: Dual reporter qHTS for antagonist of Pregnane X Receptor (hPXR) against the NCATS DSHEA and TCM libraries: Luminescence Readout (AID 1920060).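 Further: HepG2 cells carrying hPXR luciferase reporter stimulated with rifampicin at 2 µM; 0% is about no effect.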 In outline: (§3)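 In antagonist mode, 2 uM rifampicin was added to hPXR-Luc HepG2 cells alongside test substances, incubated 24 h at 37 C; luminescence gave reporter activity, and CellTiter-Fluor fluorescence (405/540 nm) gave viability.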

Assay [10] in a line: Dual reporter qHTS for antagonist of Pregnane X Receptor (hPXR) against the NCATS DSHEA and TCM libraries: Fluorescence Readout (AID 1920061). Further: 0% is about no effect. In outline: as §3
For a further assay, the system named is 7G8. The assay can be described thus: qHTS profiling for inhibitors of Plasmodium falciparum proliferation (AID 504749).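 Further: 0% = DMSO vehicle and full inhibition = artemisinin control; nearly all actives have a fitted effect of over 60% in size.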 The settings on record: P. falciparum in erythrocytes, SYBR Green DNA, 72 h; series mostly up to 28.7 µM. A digest of the protocol: as §1
In assay [11] the target is Cytochrome P450 3A4 (Homo sapiens) (UniProt P08684). The assay can be described thus: qHTS for inhibitors of CYP3A4 against the NCATS DSHEA and TCM libraries (AID 1919971).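 Further: on the % scale 0 is the no-effect control and ±100 the full control effect; inhibition lowers luminescence from luciferin made by CYP3A4.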 A digest of the protocol:
as §2

Assay [12] has as its target Cytochrome P450 2C9 (Homo sapiens) (UniProt P11712). The assay can be described thus: qHTS for inhibitors of CYP2C9 against the NCATS DSHEA and TCM libraries (AID 1919973).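 Further: luminogenic pro-luciferin CYP2C9 substrate turned into luciferin with NADPH regeneration; on the % scale 0 is the no-effect control and ±100 the full control effect.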 In outline: as §2
Assay [13] has as its target Nuclear receptor subfamily 1 group I member 2 (Homo sapiens) (UniProt O75469). The assay can be described thus: Dual reporter qHTS for agonist of Pregnane X Receptor (hPXR) against the NCATS DSHEA and TCM libraries: Luminescence readout (AID 1920059). Further: 0% is about no effect. A digest of the protocol:
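Luminescent PXR reporter read (ONE-Glo) after a CellTiter-Fluor viability read, following 24 h, 37C treatment of HepG2 cells stably carrying hPXR-Luc.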

Chain of Nuclear receptor subfamily 1 group I member 2 (Homo sapiens) (O75469 whole entry, looked up): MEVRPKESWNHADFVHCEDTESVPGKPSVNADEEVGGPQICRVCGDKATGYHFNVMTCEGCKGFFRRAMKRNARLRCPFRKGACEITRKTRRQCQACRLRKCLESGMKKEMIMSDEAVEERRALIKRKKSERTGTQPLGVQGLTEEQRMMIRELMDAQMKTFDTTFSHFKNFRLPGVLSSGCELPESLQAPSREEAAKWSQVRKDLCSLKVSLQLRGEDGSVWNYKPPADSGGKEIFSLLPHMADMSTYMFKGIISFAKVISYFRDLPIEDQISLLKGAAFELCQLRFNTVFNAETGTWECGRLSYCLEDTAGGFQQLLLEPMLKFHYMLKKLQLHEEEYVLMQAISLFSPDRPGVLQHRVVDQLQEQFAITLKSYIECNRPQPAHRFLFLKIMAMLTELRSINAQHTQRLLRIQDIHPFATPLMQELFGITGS
Chain of Cytochrome P450 2D6 (Homo sapiens) (P10635 whole entry, looked up): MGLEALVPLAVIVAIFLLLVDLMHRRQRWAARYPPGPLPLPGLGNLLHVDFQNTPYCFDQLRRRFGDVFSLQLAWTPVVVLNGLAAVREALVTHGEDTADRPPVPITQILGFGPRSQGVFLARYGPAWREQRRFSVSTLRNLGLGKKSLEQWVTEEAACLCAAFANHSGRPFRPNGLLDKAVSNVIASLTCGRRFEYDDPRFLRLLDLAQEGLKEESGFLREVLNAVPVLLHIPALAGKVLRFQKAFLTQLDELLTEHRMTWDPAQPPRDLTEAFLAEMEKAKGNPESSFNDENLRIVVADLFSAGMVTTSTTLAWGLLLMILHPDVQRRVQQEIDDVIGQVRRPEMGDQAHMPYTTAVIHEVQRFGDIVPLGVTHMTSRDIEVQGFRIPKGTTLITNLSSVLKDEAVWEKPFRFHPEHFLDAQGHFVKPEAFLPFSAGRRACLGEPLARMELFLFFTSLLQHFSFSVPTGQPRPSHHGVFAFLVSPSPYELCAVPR
Chain of Cytochrome P450 2C19 (Homo sapiens) (P33261 whole entry, looked up, canonical isoform): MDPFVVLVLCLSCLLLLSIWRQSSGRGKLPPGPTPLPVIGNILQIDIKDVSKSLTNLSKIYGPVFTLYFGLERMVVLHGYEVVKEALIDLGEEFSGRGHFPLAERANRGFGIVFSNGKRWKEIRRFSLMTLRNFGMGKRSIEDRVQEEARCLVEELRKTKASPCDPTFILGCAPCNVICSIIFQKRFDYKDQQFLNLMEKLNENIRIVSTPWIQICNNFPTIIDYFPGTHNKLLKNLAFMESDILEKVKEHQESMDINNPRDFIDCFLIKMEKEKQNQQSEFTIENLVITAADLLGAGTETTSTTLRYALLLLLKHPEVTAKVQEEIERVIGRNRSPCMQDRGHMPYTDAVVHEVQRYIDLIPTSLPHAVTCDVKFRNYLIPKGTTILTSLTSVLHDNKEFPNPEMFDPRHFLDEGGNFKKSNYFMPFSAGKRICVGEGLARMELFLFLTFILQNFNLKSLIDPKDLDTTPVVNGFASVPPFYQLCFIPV
Chain of Cytochrome P450 1A2 (Homo sapiens) (P05177 whole entry, looked up): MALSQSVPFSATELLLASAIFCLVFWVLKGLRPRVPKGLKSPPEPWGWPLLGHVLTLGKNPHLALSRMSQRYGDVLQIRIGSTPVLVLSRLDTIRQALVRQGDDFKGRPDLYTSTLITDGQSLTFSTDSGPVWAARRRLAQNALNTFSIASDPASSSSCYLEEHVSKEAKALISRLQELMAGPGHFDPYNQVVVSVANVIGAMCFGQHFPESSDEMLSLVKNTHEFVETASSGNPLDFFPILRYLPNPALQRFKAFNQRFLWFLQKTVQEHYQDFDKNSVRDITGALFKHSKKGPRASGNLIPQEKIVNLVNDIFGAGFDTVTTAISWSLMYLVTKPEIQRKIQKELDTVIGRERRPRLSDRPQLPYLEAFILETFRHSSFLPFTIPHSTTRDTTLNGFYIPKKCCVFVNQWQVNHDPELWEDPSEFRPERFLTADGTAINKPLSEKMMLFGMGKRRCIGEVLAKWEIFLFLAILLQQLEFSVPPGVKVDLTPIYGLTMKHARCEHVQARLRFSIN
Chain of Cytochrome P450 3A4 (Homo sapiens) (P08684 whole entry, looked up): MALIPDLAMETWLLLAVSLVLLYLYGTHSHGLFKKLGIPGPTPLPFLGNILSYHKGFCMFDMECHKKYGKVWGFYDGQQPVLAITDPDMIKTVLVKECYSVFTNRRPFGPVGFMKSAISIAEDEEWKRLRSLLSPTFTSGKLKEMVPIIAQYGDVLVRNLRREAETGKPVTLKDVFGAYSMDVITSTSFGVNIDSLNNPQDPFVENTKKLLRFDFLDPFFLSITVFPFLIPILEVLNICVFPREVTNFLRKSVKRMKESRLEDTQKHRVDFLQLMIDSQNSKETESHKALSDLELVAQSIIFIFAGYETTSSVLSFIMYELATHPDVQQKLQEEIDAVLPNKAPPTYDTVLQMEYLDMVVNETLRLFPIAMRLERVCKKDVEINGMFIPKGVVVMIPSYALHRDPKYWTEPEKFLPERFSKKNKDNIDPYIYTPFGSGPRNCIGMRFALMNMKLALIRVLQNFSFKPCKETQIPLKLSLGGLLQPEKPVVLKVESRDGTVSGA
Chain of Cytochrome P450 2C9 (Homo sapiens) (P11712 whole entry, looked up): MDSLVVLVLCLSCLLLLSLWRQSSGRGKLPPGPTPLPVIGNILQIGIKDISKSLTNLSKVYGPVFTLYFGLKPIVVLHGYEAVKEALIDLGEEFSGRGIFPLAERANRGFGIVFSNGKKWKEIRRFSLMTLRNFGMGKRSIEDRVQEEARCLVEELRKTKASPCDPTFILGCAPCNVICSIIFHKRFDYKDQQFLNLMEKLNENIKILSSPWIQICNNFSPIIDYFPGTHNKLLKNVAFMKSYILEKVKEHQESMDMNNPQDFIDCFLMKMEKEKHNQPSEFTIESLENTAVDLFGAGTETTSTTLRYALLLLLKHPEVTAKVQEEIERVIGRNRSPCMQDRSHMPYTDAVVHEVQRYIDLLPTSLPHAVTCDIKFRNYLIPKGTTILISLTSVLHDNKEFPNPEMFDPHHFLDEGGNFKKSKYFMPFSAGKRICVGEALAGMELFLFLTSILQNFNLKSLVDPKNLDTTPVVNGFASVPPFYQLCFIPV
Chain of Phospholipid hydroperoxide glutathione peroxidase GPX4 (Homo sapiens) (P36969 whole entry, looked up): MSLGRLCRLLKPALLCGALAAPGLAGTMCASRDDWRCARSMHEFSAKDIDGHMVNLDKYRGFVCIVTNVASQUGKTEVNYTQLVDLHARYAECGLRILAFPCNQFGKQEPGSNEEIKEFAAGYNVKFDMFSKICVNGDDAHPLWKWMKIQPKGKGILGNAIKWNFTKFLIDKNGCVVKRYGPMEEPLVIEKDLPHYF

Regarding `O=C1c2cccc(O)c2C(=O)c2c(O)cccc21`, the Potency entry (in [1]; with 3D7; in the assay on AA1029; in the assay with AS120; in the assay with ATS189) was “inactive” each time. Moreover, the activity, negative = inhibition was -0.153% in [2] (parasite line A) and 3.79% in [2] (parasite line B).
`CC(C)=CCC[C@@](C)(O)[C@H]1CC=C(C)CC1`: the call in assay [3], in [5], in assay [6], in [8], in [9] and in [10] was inactive. Also, the Potency in [4] was 5.01 µM (active). In addition, in [7], the max response was 1.71%.
In the case of `CCCOC(=O)c1ccc(N)cc1`, the activity, negative = inhibition was -0.392% in assay [2] (parasite line A) and 6.95% in assay [2] (parasite line B). In addition, the Potency entry in the assay with 3D7, with 7G8, in the assay with AA1029, with AS120 and in the assay on ATS189 was “inactive” throughout.
Consider `O=C(O)c1ccc[n+]([O-])c1`, for which the figures for the activity, negative = inhibition in assay [2] (parasite line A) and in [2] (parasite line B) were -4.83% and 10.2%, respectively. The Potency entry in the assay on 3D7, with 7G8, in the assay on AA1029, in the assay on AS120 and with ATS189 was “inactive” each time.
For the compound `CN1C(C)(C)CCCC1(C)C`, the activity, negative = inhibition in assay [2] (parasite line A) was 8.89%; in assay [2] (parasite line B) it was 5.87%. In addition, the Potency result in the assay on 3D7, with 7G8, in the assay on AA1029, with AS120 and in the assay with ATS189 was “inactive” throughout.
Turning to `O=C(/C=C/c1ccc(O)c(O)c1)O[C@@H]1C[C@@](OC(=O)/C=C/c2ccc(O)c(O)c2)(C(=O)O)C[C@@H](O)[C@@H]1O`, the result in [11], in [3], in [12], in assay [5], in [8] and in assay [13] was inactive. Further, the call in [9] and in [10] was inactive. The Potency result in [4] is “inactive”. Further, in assay [7], the max response is 5.25%.
`COc1ccc(C(=O)N2CCN(CC(=O)N3CCOCC3)CC2)cc1`: the activity, negative = inhibition in [2] (parasite line A) was 2.87%; in [2] (parasite line B), 20.6%. Further, the Potency entry in the assay on 3D7, in the assay on 7G8, in the assay with AA1029, in the assay on AS120 and with ATS189 was “inactive” each time.
As for `CCOC(N)=O`, the activity, negative = inhibition in assay [2] (parasite line A) was 8.86%; in assay [2] (parasite line B) it was 9.69%. Besides, the Potency entry in the assay on 3D7, in the assay with 7G8, in the assay on AA1029, in the assay with AS120 and in the assay on ATS189 was “inactive” throughout.
As to `O=c1[nH]c(=O)c2ccccc2o1`, the activity, negative = inhibition in assay [2] (parasite line A) was 2.32%; in assay [2] (parasite line B), 10.5%. For the same compound, the Potency entry with 3D7, in the assay with 7G8, in the assay with AA1029, with AS120 and in the assay on ATS189 was “inactive” each time.
Turning to `COc1cc(C(=O)NCCCCCC(=O)O)cc(OC)c1OC`, the values for the activity, negative = inhibition in [2] (parasite line A) and in [2] (parasite line B) were 8.13% and 13.6%, respectively. The Potency result with 3D7, in the assay on 7G8, in the assay with AA1029, with AS120 and in the assay on ATS189 was “inactive” throughout.
Take `Cc1cc(=O)[nH]c(=S)[nH]1`: the activity, negative = inhibition is 10.7% in assay [2] (parasite line A) and 5.6% in assay [2] (parasite line B). For the same compound, the Potency result in the assay with 3D7, in the assay with 7G8, in the assay with AA1029, in the assay on AS120 and with ATS189 was “inactive” throughout.
Take `O=C(NCCCN1CCOCC1)c1ccc(Cl)cc1`: the activity, negative = inhibition in assay [2] (parasite line A) is 6.41%; in [2] (parasite line B), 5.99%. Further, the Potency result in the assay with 3D7, in the assay on 7G8, with AA1029, in the assay on AS120 and with ATS189 was “inactive” in each case.
For `OCC(O)CS` (configuration not stated), the activity, negative = inhibition in [2] (parasite line A) was 2.38%. In addition, the Potency entry in the assay with 3D7, in the assay on 7G8, in the assay with AA1029, with AS120 and in the assay on ATS189 was “inactive” in each case.
Take `NS(=O)(=O)c1ccc(NC(=O)CCC(=O)O)cc1`: the values for the activity, negative = inhibition in [2] (parasite line A) and in [2] (parasite line B) were 0.494% and 7.64%, respectively. Further, the Potency result in the assay on 3D7, in the assay on 7G8, in the assay on AA1029, in the assay with AS120 and in the assay with ATS189 was “inactive” each time.
`O=C1c2ccccc2S(=O)(=O)N1CCCCN1CCN(c2ncccn2)CC1`: the activity, negative = inhibition was -16.2% in assay [2] (parasite line A) and 25.9% in assay [2] (parasite line B). Moreover, the Potency result in the assay on 3D7, with AA1029, in the assay with AS120 and with ATS189 was “inactive” throughout.

(Values after PubChem BioAssay (NCATS).)
